In PubChem BioAssay (NCATS) one finds Potency and outcome data, which are given here for six molecules.

Values without a mark were called inactive. Results filed as inconclusive are left out. The source made the active and inactive calls. Calls come from the whole dose curve; as a rule, active = well fitted curve in the direction sought with a large enough effect; inconclusive = small, poorly fitted or top-dose-only effect, or another doubt; inactive = no such curve, though single readings can be large; an effect the other way counts as inactive or inconclusive.

Assay [1] concerns Zika virus NS2B-NS3 protease (linked construct). Nature of the assay: Primary screen NINDS Rhodamine qHTS for Zika virus inhibitors (AID 1347160). Note: nearly all actives have a fitted effect of over 55% in size. In outline:
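Each compound, titrated, sat 15 min with 25 nM linked protease before 1.5 microM Rhodamine110 substrate went in. Fluorescence gain over the next 15 min, in pH 8.0 Tris with Tween 20, gave Hill-fitted curves.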

Assay [2] concerns the target Calcium and integrin-binding protein 1 (Homo sapiens) (UniProt Q99828). Nature of the assay: Primary qHTS for Identification of Calcium Integrin Binding Protein 1 (CIB1) Competitor (AID 1508620).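 Note: GST tagged CIB1 binding a fluorescein labelled alphaIIb integrin peptide tracer; top concentration of the series differs between compounds.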 In outline:
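CIB1-GST (1 uM final) and compound incubated 15 min at room temperature before adding FITC-alphaIIb peptide tracer (100 nM final). Competition for binding read by fluorescence polarization (ex 480, em 540) after another 15 min at room temperature.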

Assay [3] in a line: Primary qHTS for inhibitors of nuclear receptor binding SET domain protein 2 (NSD2) in an isogenic RCH-ACV NSD2 p.E1099K mutant (9B) (AID 1645876). Note: nearly all actives have a fitted effect of over 70% in size. Note: potency is the fitted concentration of half-maximal effect.
Assay [4] is described as follows: Primary qHTS for inhibitors of nuclear receptor binding SET domain protein 2 (NSD2) in an RCH-ACV wild type WT cells (2C) (AID 1645877). Note: nearly all actives have a fitted effect of over 70% in size. Note: potency is the fitted concentration of half-maximal effect.
The target of assay [5] is Glutathione peroxidase 1 (Homo sapiens) (UniProt P07203). Nature of the assay: Primary qHTS Assay for Inhibitors of Recombinant Selenoprotein Glutathione Peroxidase 1 (GPX1) (AID 1845191). Note: nearly all actives have a fitted effect of over 65% in size. In outline:
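NADPH consumption tracked by fluorescence at 340/450 nm between t=0 and t=15 min, room temperature. Final mix: 10 nM GPX1, 100 nM glutathione reductase, 1 mM GSH, 0.5 mM NADPH, 0.5 mM cumene hydroperoxide, 0.01% BSA; 30 min compound–enzyme preincubation.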

For assay [6], the target named is Phospholipid hydroperoxide glutathione peroxidase GPX4 (Homo sapiens) (UniProt P36969). Nature of the assay: Primary qHTS Assay for Inhibitors of Recombinant Selenoprotein Glutathione Peroxidase 4 (GPX4) (AID 1845192). Note: nearly all actives have a fitted effect of over 65% in size. The note with it: outcome: dose series up to 50 µM unless noted. In outline:
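NADPH consumption followed by fluorescence at 340/450 nm, t=0 and after 15 min at room temperature. Reaction started with cumene hydroperoxide (0.5 mM final) after 30 min compound–GPX4 preincubation; final 200 nM GPX4, 100 nM GR, 1 mM GSH, 0.5 mM NADPH.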

The target of assay [7] is Luciferin 4-monooxygenase (Photinus pyralis) (UniProt P08659). Nature of the assay: Primary firefly luciferase (FLuc) qHTS assay for identification of artifact compounds. (AID 1845220). Note: nearly all actives have a fitted effect of over 60% in size. In outline: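 FLuc 10 nM; luciferin 10 uM; ATP 10 uM; Tris-acetate pH 7.6, Mg-acetate 10 mM; 15 min RT preincubation; 5 min reaction; luminescence.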
Assay [8] is described as follows: Primary fluorescence-based thiol-reactive (MSTI) qHTS assay for identification of artifact compounds. (AID 1845221). Note: nearly all actives have a fitted effect of over 65% in size. Note: potency is the fitted concentration of half-maximal effect. In outline:
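First, 4 uM MSTI in 2% DMSO/PBS pH 7.4 was dispensed; next, compounds were added; then plates sat 1 h at room temperature without light. Finally, emission at 598 nm was recorded.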

Assay [9] has as its system Nanoluciferase (engineered Oplophorus gracilirostris luciferase). Nature of the assay: Primary Nanoluciferase (NLuc) qHTS assay for identification of artifact compounds. (AID 1845222).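 Note: NLuc secreted into diluted conditioned medium of S16 cells.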 In outline: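 NLuc from S16 cell medium (1:55) plus test compounds, 15 min, room temperature. Luminescence after Nano-Glo (1:100) addition, 5 min.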
Assay [10] can be described thus: Primary redox qHTS assay for identification of artifact compounds. (AID 1845223). In outline: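 Redox-cycling detection via DTT (250 uM final) oxidation coupled to Amplex Red (25 uM)/HRP (250 mU/mL) in HBSS. 15 min preincubation plus 30 min after DTT, room temperature. Ex/Em 525/598 nm; 4-parameter Hill fit against DMSO and 10 uM DA3003.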
Another assay has as its system C33A. Nature of the assay: Primary qHTS to identify gynecologic anti-cancer compounds using libraries of approved drugs and bioactive compounds (AID 1345084). Note: nearly all actives have a fitted effect of over 55% in size. Note: potency is the fitted concentration of half-maximal effect. The note with it: Gynecologic cancer cell panel viability, ATPlite luminescence, 48 h; series mostly up to 57.5 µM. In outline: (§1)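 48 h compound exposure at 37 C, 5% CO2; five-point qHTS. ATPlite luminescence readout of cell ATP.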

The next assay concerns CASKI. The description is as above. The note with it: Gynecologic cancer cell panel viability, ATPlite luminescence, 48 h; series mostly up to 57.5 µM. In outline:
as §1

Another assay relates to Es-2. The description is as above. The note with it: Gynecologic cancer cell panel viability, ATPlite luminescence, 48 h; series mostly up to 57.5 µM. In outline:
as §1

Another assay deals with HeLa. The description is as above. The note with it: Gynecologic cancer cell panel viability, ATPlite luminescence, 48 h; series mostly up to 57.5 µM. In outline:
as §1

Another assay concerns Hek293T. The assay is described as above. The note with it: Gynecologic cancer cell panel viability, ATPlite luminescence, 48 h, control line for the selectivity index; series mostly up to 57.5 µM. In outline: as §1
The next assay has as its system JEG-3. Described as above. The note with it: Gynecologic cancer cell panel viability, ATPlite luminescence, 48 h; series mostly up to 57.5 µM. In outline:
as §1

The next assay relates to OV90. Described as above. The note with it: Gynecologic cancer cell panel viability, ATPlite luminescence, 48 h; series mostly up to 57.5 µM. In outline: as §1
The test system of another assay is PA-1. The description is as above. The note with it: Gynecologic cancer cell panel viability, ATPlite luminescence, 48 h; series mostly up to 57.5 µM. In outline:
as §1

A further assay deals with Tov-21-G. Described as above. The note with it: Gynecologic cancer cell panel viability, ATPlite luminescence, 48 h; series mostly up to 57.5 µM. In outline:
as §1

A further assay relates to Tov112D. Described as above. The note with it: Gynecologic cancer cell panel viability, ATPlite luminescence, 48 h; series mostly up to 57.5 µM. In outline:
as §1

Sequence of Phospholipid hydroperoxide glutathione peroxidase GPX4 (Homo sapiens) (P36969 whole entry, looked up): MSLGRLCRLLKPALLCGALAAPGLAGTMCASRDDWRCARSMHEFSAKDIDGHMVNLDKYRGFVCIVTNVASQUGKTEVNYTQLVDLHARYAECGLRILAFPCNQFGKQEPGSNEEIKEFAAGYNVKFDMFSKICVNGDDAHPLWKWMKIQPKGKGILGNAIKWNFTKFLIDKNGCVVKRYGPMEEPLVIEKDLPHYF
Sequence of Calcium and integrin-binding protein 1 (Homo sapiens) (Q99828 whole entry, looked up): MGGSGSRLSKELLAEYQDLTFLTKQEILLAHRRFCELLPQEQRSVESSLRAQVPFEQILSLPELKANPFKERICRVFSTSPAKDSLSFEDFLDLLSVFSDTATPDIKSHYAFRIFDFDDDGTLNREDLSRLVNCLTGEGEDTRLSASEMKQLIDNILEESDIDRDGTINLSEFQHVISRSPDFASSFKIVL
Sequence of Glutathione peroxidase 1 (Homo sapiens) (P07203 whole entry, looked up): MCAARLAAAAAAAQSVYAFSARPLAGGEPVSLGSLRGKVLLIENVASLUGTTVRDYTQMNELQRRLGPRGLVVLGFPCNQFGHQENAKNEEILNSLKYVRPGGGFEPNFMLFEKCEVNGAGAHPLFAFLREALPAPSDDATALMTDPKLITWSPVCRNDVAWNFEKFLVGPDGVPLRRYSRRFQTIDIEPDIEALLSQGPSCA

Turning to `Cc1cc(C)c(NC(=O)N(Cc2ccc3c(c2)Cc2ccccc2-3)C2CCCCCC2)c(C)c1`, the Potency result in assay [1], in assay [3], in assay [4], in assay [5], in assay [6] and in assay [7] was “inactive” in each case. The Potency result (in assay [8]; in assay [9]; in assay [10]; with C33A; in the assay on CASKI; with Es-2) was “inactive” each time. Besides, the Potency result with HeLa, in the assay with Hek293T, in the assay with JEG-3, in the assay on OV90, in the assay with PA-1 and with Tov-21-G was “inactive” in each case. Moreover, in the assay with Tov112D, the Potency entry is “inactive”. The outcome in [2] was inactive.
As to `N#C[C@@H]1C[C@@H]2C[C@@H]2N1C(=O)[C@@H](N)C12CC3CC(CC(O)(C3)C1)C2`, the Potency entry in [1], in assay [3], in [4], in [5], in assay [6] and in assay [7] was “inactive” each time. The Potency result (in [8]; in assay [9]; in assay [10]; with C33A; in the assay on CASKI; in the assay on Es-2) was “inactive” throughout. Besides, the Potency result in the assay with HeLa, in the assay with Hek293T, with JEG-3, with OV90, with PA-1 and with Tov-21-G was “inactive” each time. Besides, the Potency result in the assay on Tov112D was “inactive”. Further, the result in assay [2] was inactive.
For the molecule `Cc1cc(C)c(-c2csc(NC(=O)c3ccccc3)n2)c(C)c1`, the outcome in assay [2] was inactive. In addition, the Potency in assay [3] and in assay [4] was 4.09 µM (active) each time. The Potency entry (in [5]; in [6]; in assay [7]; in assay [8]; in [9]; with Es-2) was “inactive” in each case. Further, the Potency result in the assay on HeLa, in the assay with JEG-3, with OV90 and with Tov-21-G was “inactive” throughout.
Regarding `CC1(CO)CCCC2(C)C1C(OC(=O)c1ccccc1)C=C1C(=O)OCC12O` (stereo not drawn), the Potency result in [1], in assay [5], in [6], in [7], in assay [9] and in assay [10] was “inactive” in each case. Further, the Potency result with CASKI, in the assay on HeLa, in the assay on JEG-3 and with Tov112D was “inactive” throughout. Further, the results for the Potency (in assay [3]; in assay [4]; in the assay with Tov-21-G) were 2.84 µM (active), 1.79 µM (active) and 11.2 µM (active), respectively.
For `CNc1cc(OC)c(C(=O)N[C@@H]2CCN(Cc3ccccc3)[C@@H]2C)cc1Cl`, the Potency entry in [1], in assay [6], in assay [7], in assay [8], in assay [9] and in [10] was “inactive” throughout. Also, the Potency result in the assay with C33A, in the assay on CASKI, in the assay with Es-2, in the assay on HeLa, in the assay on Hek293T and with JEG-3 was “inactive” in each case. Further, the Potency result in the assay with PA-1, in the assay with Tov-21-G and with Tov112D was “inactive” each time. Further, the outcome in assay [2] was inactive. In addition, the Potency in assay [3] is 20.5 µM (active).
For `Cc1cc(N=Nc2ccc(S(=O)(=O)Nc3ccccn3)cc2)c(N)cc1O`, the Potency result (in assay [1]; in assay [5]; in assay [10]; in the assay with C33A; in the assay with JEG-3) was “inactive” each time. Also, the Potency is 8.17 µM (active) in [3]; 5.78 µM (active) in assay [4]; 0.597 µM (active) in [8]; 4.47 µM (active) in the assay on HeLa; 8.91 µM (active) in the assay with PA-1.
